The nature of assay [1]: qHTS assay for small molecule agonists of the p53 signaling pathway (AID 651631; calls by dose curve; also: nearly all actives have a fitted effect of over 15% in size; also: potency is read from the fitted curve at half-maximal effect). Summed up: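 Read-out is beta-lactamase FRET fluorescence measured 2 h after substrate addition at room temperature, in HCT-116 cells with a p53 response element-driven reporter exposed to compounds for 16 h at 37 °C.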
A general note: In qHTS, concentration-response curves come from the screen itself.

Assay [2] can be described thus: qHTS assay for small molecules that induce genotoxicity in human embryonic kidney cells expressing luciferase-tagged ATAD5 (AID 651632). Also: nearly all actives have a fitted effect of over 15% in size. Summed up: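 HEK293T cells carrying luciferase-tagged ATAD5 were given compound or DMSO vehicle and incubated 16 hr at 37C, 5% CO2. Luciferase activity was read after 30 min at room temperature with Amplite; a rise signals genotoxic stress.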

The nature of assay [3]: qHTS assay for small molecule agonists of the p53 signaling pathway - cell viability (AID 651633; calls by dose curve; also: nearly all actives have a fitted effect of over 30% in size; also: potency is read from the fitted curve at half-maximal effect). An outline of the steps:
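Viability counter-read: CellTiter-Glo luminescence (30 min, room temperature) in the same p53RE-bla plates. These plates had been exposed to compounds for 16 h at 37 C.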

A short description of assay [4]: qHTS assay for small molecules that induce genotoxicity in human embryonic kidney cells expressing luciferase-tagged ATAD5 - cell viability (AID 651634; calls by dose curve; also: nearly all actives have a fitted effect of over 25% in size; also: potency is read from the fitted curve at half-maximal effect). An outline of the steps:
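HEK293T cells carrying luciferase-tagged ATAD5, 2,000 cells/well, exposed to compound for 15.5 hr at 37C. Viability read as live-cell protease activity by CellTiter-Fluor fluorescence after 30 min at 37C.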

Assay [5] in a line: qHTS assay for small molecule disruptors of the mitochondrial membrane potential (AID 720635). Also: potency is read from the fitted curve at half-maximal effect. Summed up:
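Mitochondrial membrane potential tracked with Mito-MPS dye, red aggregates (ex 540/em 590 nm) against green monomers (ex 490/em 535 nm). Compound treatment 1 hr at 37C, dye 30 min in HepG2.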

Assay [6] is described as follows: qHTS assay to test for compound auto fluorescence at 590 nm (red) in HepG2 cells (AID 720674). Summed up: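 1 hr compound incubation on HepG2 cells, 37 C, 5% CO2; plate read ex 540 nm / em 590 nm; intensities reported as Rose Bengal sodium equivalents.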
Assay [7] can be described thus: qHTS assay to test for compound auto fluorescence at 535 nm (green) in HepG2 cells (AID 720675).
Assay [8] can be described thus: qHTS assay to test for compound auto fluorescence at 460 nm (blue) in HEK293 cells (AID 720678). Summed up:
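After cell attachment (4-5 hr, 37C), compounds were pinned onto HEK293 monolayers in 10% dialyzed FBS medium. The blue channel (405/460 nm) was read following overnight culture. Equivalency was calculated against triamterene.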

Assay [9] in a line: qHTS assay to test for compound auto fluorescence at 590 nm (red) in HEK293 cells (AID 720679). An outline of the steps: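 Plates of HEK293 cells (10% dialyzed FBS) are treated with 23 nL compound or DMSO vehicle after a 4-5 hr attachment period, incubated overnight at 37C, and read for red fluorescence at 540/590nm.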
Assay [10] in a line: qHTS assay to test for compound auto fluorescence at 535 nm (green) in HEK293 cells (AID 720680).
A short description of assay [11]: qHTS assay to test for compound auto fluorescence at 460 nm (blue) in HEK293 cell free culture (AID 720681). An outline of the steps: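 Blue fluorescence (Ex 405/Em 460 nm, triamterene-equivalent) was read immediately after pin transfer of compound or DMSO into medium (DMEM, 10% FBS) without cells.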
The nature of assay [12]: qHTS assay to test for compound auto fluorescence at 535 nm (green) in HEK293 cell free culture (AID 720682). Summed up: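 Fluorescein serves as the green reference fluorophore; each compound's intrinsic emission at 535 nm (excitation 485 nm) is reported as an equivalent amount of that dye, measured in serum-containing DMEM without cells.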
Assay [13] can be described thus: qHTS assay to test for compound auto fluorescence at 590 nm (red) in HEK293 cell free culture (AID 720683). An outline of the steps:
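Red-channel autofluorescence of compounds in culture medium (DMEM, 10% FBS), no cells, measured at 540/590 nm. Rose Bengal sodium is the reference fluorophore for equivalence.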

A short description of assay [14]: qHTS assay to test for compound auto fluorescence at 590 nm (red) in HepG2 cell free culture (AID 720684). Summed up:
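Steps: dispense MEM/10% FBS medium, no cells; pin compound or DMSO vehicle; read red channel, Ex/Em 540/590 nm. Output given as Rose Bengal sodium equivalents.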

Assay [15] in a line: qHTS assay to test for compound auto fluorescence at 460 nm (blue) in HepG2 cell free culture (AID 720685). Summed up: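 Compound (23 nL) or DMSO pinned into cell-free MEM with 10% FBS; blue fluorescence read at 405/460 nm excitation/emission, expressed as auto-fluorescence equivalency to triamterene.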
The nature of assay [16]: qHTS assay to test for compound auto fluorescence at 535 nm (green) in HepG2 cell free culture (AID 720686).
Assay [17] is described as follows: qHTS assay to test for compound auto fluorescence at 460 nm (blue) in HepG2 cells (AID 720687). An outline of the steps:
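Blue-channel autofluorescence (Ex/Em 405/460 nm, triamterene-equivalent) was measured after 1 hr compound exposure at 37 C, 5% CO2. Cells were HepG2, plated overnight at 37 C in MEM plus 10% FBS.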

The nature of assay [18]: qHTS assay for small molecule disruptors of the mitochondrial membrane potential - cell viability (AID 720634; calls by dose curve; also: nearly all actives have a fitted effect of over 20% in size; also: potency is read from the fitted curve at half-maximal effect). Summed up:
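HepG2 cells, 2,000 per well, attached overnight, then treated 1 hr at 37 C, 5% CO2. Viability read as ATP by CellTiter-Glo luminescence after 30 min at room temperature. Read in the same wells as the m-MPI membrane-potential dye assay.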

The target in assay [19] is Glucocorticoid receptor (Homo sapiens) (UniProt P04150). In words: qHTS assay to identify small molecule agonists of the glucocorticoid receptor (GR) signaling pathway (AID 720691; active = well fitted activation curve with a large enough effect in the signal ratio in the repeat runs, not every such curve was filed as active; the % refers to the signal ratio). Summed up: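 GR-bla HeLa cells carrying a GRE-driven beta-lactamase reporter, exposed to compounds for 18 h at 37 C. Reporter activation read as fluorescence after 2 h with LiveBLAzer B/G FRET substrate at room temperature.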
Sequence of Glucocorticoid receptor (Homo sapiens) (P04150 whole entry, looked up): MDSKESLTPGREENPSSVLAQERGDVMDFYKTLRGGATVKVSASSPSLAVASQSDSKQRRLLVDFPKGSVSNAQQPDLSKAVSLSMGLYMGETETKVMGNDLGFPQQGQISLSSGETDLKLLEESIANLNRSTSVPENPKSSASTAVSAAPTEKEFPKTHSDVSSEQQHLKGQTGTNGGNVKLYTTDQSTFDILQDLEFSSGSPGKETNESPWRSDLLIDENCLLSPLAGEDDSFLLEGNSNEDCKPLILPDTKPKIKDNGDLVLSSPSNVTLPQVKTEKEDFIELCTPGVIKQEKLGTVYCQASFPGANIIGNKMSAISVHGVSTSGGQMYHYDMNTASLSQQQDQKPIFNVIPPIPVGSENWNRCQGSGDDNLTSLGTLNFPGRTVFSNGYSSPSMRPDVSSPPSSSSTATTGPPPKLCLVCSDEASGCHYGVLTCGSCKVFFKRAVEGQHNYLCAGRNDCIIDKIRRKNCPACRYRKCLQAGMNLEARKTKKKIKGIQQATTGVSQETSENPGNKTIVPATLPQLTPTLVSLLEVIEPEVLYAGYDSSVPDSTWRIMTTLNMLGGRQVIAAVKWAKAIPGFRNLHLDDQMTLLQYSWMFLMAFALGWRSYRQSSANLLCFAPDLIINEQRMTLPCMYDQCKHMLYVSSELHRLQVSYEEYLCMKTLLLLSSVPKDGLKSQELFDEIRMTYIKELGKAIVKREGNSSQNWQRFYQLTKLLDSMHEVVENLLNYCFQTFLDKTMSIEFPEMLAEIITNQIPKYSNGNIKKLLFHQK

Several values for one entry are separate records, joined by “and”; a condition that tells them apart may be missing. Equal entries are not always repeated. Unmarked numbers belong to inactive results. Records with an inconclusive call do not appear. Activity calls are given as the source filed them. Unless noted, calls follow the shape of the dose curve; as a rule, active = well fitted curve in the direction sought with a large enough effect in the repeat runs; inconclusive = weak or mixed curves; inactive = no such curve, though single readings can be large; an effect the other way counts as inactive or inconclusive.

With `CC(C)[C@H](C(=O)O[C@H](C#N)c1cccc(Oc2ccccc2)c1)c1ccc(Cl)cc1`, the Potency entry in assay [1], in assay [2], in assay [3], in [4], in assay [8] and in assay [11] was “inactive” in each case. In addition, the Potency entry in [15] and in assay [17] was “inactive” throughout. In addition, the Potency in assay [5] was 30.6 µM (active). In addition, the compound was called inactive in assay [6], in [7], in assay [9], in assay [10], in [12] and in assay [13]. The compound was called inactive in assay [14] and in assay [16].

Take `COc1cc(C=O)cc2c1[C@H](COC(N)=O)[C@]1(OC(C)=O)ON2C[C@H]2[C@@H]1N2C(C)=O`: in [1], the Potency was 1.54 µM (active). Besides, the Potency result in [2], in assay [18], in assay [5], in assay [8], in [11] and in assay [15] was “inactive” in each case. In [17], the Potency entry is “inactive”. Also, the compound was called inactive in [6], in assay [7], in [10], in assay [12], in assay [13] and in [14]. Moreover, the outcome in [16] was inactive.

For `Oc1ccc(C2(c3ccc(O)cc3)c3ccccc3-c3ccccc32)cc1`, the Potency in assay [1] was 61.1 µM (active); in assay [3] it was 172 nM (active); in assay [5], 61.1 µM (active). Further, the Potency result in assay [2], in assay [8], in [11], in assay [15] and in assay [17] was “inactive” throughout. The compound was classed as inactive in [6], in assay [7], in [9], in [10], in assay [12] and in [13]. Also, the call in assay [14] and in assay [16] was inactive.

As to `BrC(Br)Br`, the Potency result in assay [1], in assay [3], in assay [4], in [18], in [8] and in assay [11] was “inactive” each time. Besides, the Potency entry in assay [17] and in assay [19] was “inactive” in each case. Also, the result in [6], in assay [7], in assay [9], in assay [10], in assay [12] and in assay [13] was inactive. In addition, the compound was called inactive in [14] and in assay [16].

As for `Clc1ccc(C(Cl)(Cl)Cl)c(Cl)c1`, the Potency entry in assay [2], in [3], in assay [4], in assay [18], in assay [8] and in assay [11] was “inactive” throughout. The Potency entry in assay [17] was “inactive”. For the same compound, the Potency in assay [5] is 61.6 µM (active). Also, the result in [6], in assay [7], in [10], in assay [12], in assay [13] and in assay [14] was inactive. Besides, the call in [16] was inactive.

On to `Clc1ccc(COC(Cn2ccnc2)c2ccc(Cl)cc2Cl)cc1` (stereo not given), for which the Potency result in [2], in assay [8], in assay [11], in assay [15] and in assay [17] was “inactive” each time. Moreover, the Potency was 29.8 µM (active) and 27.2 µM (active) in assay [3]; 26.6 µM (active) in [4]; 26.6 µM (active) in assay [18]; 18.8 µM (active) and 45.3 µM (active) and 54.3 µM (active) in assay [5]. Also, the result in assay [6], in assay [7], in assay [9], in [10], in assay [12] and in assay [13] was inactive. Besides, the result in [16] was inactive.

For the compound `COc1cccc(C(=O)CCN[C@@H](C)[C@H](O)c2ccccc2)c1`, the Potency entry in [2], in [3], in assay [4], in assay [18], in assay [8] and in assay [11] was “inactive” each time. For the same compound, the Potency result in [15] and in [17] was “inactive” each time. Besides, the compound was classed as inactive in assay [6], in [7], in assay [10], in assay [12], in [13] and in [14]. Further, the result in assay [16] was inactive.

Values taken from PubChem BioAssay (Tox21).
